Test results published in PubChem BioAssay (Tox21).
Where “and” joins values, the source holds several entries; their conditions need not be identical. Identical values can stand only once. Calls of active or inactive are those of the source. Where a call stands in place of a potency, no number is given. Calls come from the whole dose curve; as a rule, active = well fitted curve in the direction sought with a large enough effect in the repeat runs; inconclusive = weak or mixed curves; inactive = flat fitted curve, though single readings scatter.

Experiment: qHTS assay to test for compound auto fluorescence at 460 nm (blue) in HepG2 cells (AID 720687)
Settings: autofluorescence 405/460 nm, 1 h; series mostly up to 91.3 µM
Source text: U.S. Tox21 Program National Center for Advancing Translational Sciences [NCATS] NIH Chemical Genomics Center [NCGC] U.S. Environmental Protection Agency [EPA] National Institutes of Environmental Health Sciences [NIEHS] National Toxicology Program [NTP] U.S. Food and Drug Administration [FDA] Tox21 Assay Overview: Compound auto fluorescence often interferes with screening of the compound library against various biological targets and signaling pathways. Some of these compounds may have fluorophoric properties. Such properties may interfere with the assay outputs resulting in false positives and/or negatives. To decrease such complications and ensure the compound activities are relevant in terms of biological response, the Tox21 10K compound library was screened for auto fluorescence. From the fluorophores used as reporter signals in our screening assays, the auto fluorescence equivalencies of compounds against three fluorophores have been evaluated: Triamterene, Fluorescein and Rose Bengal sodium for blue, green and red fluorescence, respectively. The fluorescence intensities were measured using Excitation/Emission wavelengths at 405/460nm, 485/535nm and 540/590nm for blue, green and red labels, respectively. This assay includes the blue fluorescence data.
Tox21 Assay Protocol Summary: 2,000 HepG2 cells in 5 uL of culture medium (MEM containing 10% FBS) per well were dispensed into black wall/clear bottom 1536-well plates using a Multidrop Combi Dispenser (ThermoFisher Scientific, Waltham, MA). The assay plates were incubated overnight at 37 C to allow cell attachment to the well bottom, followed by the transfer of 23 nL compound or DMSO vehicle by a pintool work station (Kalypsys , San Diego, CA). After the assay plates were incubated for 1 hr at 37 C and 5% CO2, fluorescence intensities in the assay plates were measured by an Envision (PerkinElmer, Shelton, CT) plate reader using three labels for measuring blue, green and red fluorescence at […] 460, 535 and 590 nm respectively.
Potency is the fitted concentration of half-maximal effect; tags give direction and shape of the fitted curve or compound fluorescence and quenching.

Compound	Potency
CCCCCC(C)=O	inactive
Cc1cc(CC(=O)O)n(C)c1C(=O)c1ccc(Cl)cc1	inactive
CC(C=O)Cc1ccc(C(C)(C)C)cc1 (stereo not given)	inactive
CC(=O)OCCC(C)C	inactive
C=CC(=O)NCOCCCC	inactive
CC(C)(C)NC[C@H](O)COc1nsnc1N1CCOCC1	inactive
CC[N+](CC)(CC(=O)Nc1c(C)cccc1C)Cc1ccccc1	inactive
O=c1n(CCCN2CCN(c3cccc(Cl)c3)CC2)nc2ccccn12	inactive
Brc1ccc(Oc2ccc(Br)cc2)cc1	inactive
CC(=O)Nc1ccc(CC(=O)O)cc1	inactive
CCCCC(=O)O	inactive
CC(=O)C(C)C	inactive
CC/C=C(\C(=O)N[C@@H]1C(=O)N2C(C(=O)OCOC(=O)C(C)(C)C)=C(COC(N)=O)CS[C@H]12)c1csc(N)n1	inactive
Cc1ccc(C)c(S(=O)(=O)O)c1	inactive
CC(C)=CCC/C(C)=C/C=O	inactive
CCCOC(=O)NCCCN(C)C	inactive
CCc1cccc(CC)c1N	inactive
O=C1C(N(CO)C(=O)NCO)N(CO)C(=O)N1CO (stereo not given)	inactive
OB(O)O	inactive
O=C(O)C1=NN(c2ccc(S(=O)(=O)O)cc2)C(=O)C1	inactive

Compound	Potency
CC(CN1c2ccccc2Sc2ccccc21)N(C)C (stereo not given)	inactive
O=C(O)Cc1c[nH]c2ccccc12	inactive
c1cnc2c(c1)ccc1cccnc12	inactive
CC(=O)OC[C@H]1O[C@@](COC(C)=O)(O[C@H]2O[C@H](COC(C)=O)[C@@H](OC(C)=O)[C@H](OC(C)=O)[C@H]2OC(C)=O)[C@@H](OC(C)=O)[C@@H]1OC(C)=O	inactive
O=C(NCC1CCCCN1)c1cc(OCC(F)(F)F)ccc1OCC(F)(F)F (stereo not given)	inactive
Cc1ccc(C(C)C)cc1	inactive
C[Si](C)(C)N[Si](C)(C)C	inactive
OC1CCCCC1	inactive
COC(=O)CCCCC(=O)OC	inactive
CCCCCCCCC(=O)O	inactive
CCOC(=O)c1ccc(O)cc1	inactive
CCCN(CCC)C(=O)SCC	inactive
Cc1ccncc1	inactive
CCCCCCCC(=O)O	inactive
O=Cc1ccc(CO)o1	inactive
Nc1nc(N)c2nc(-c3ccccc3)c(N)nc2n1	12.6 µM [fluorescent] (active) and 39.8 µM [fluorescent] (active)
CC/C(C)=N/O	inactive
COc1c(Cl)ccc(Cl)c1C(=O)O	inactive
Cc1cc(C)cc(O)c1	inactive
Cc1ncc(CO)c(CO)c1O	inactive
